From PubChem BioAssay AID720697 (Broad Institute, 2013)
Measured potencies and affinities stand elsewhere. Results filed as inconclusive are left out. Unmarked numbers belong to inactive results. The source made the active and inactive calls.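 How the source made its calls: active means signal loss with fitted half-maximal concentration at or below twice the top valid tested dose in every test run; inconclusive means runs disagree, flat 30 to 70% signal loss, or poor fit; inactive means all runs flat, opposite direction, or potency beyond limit.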

Experiment: HEK293T cytotoxicity, dose response, cytotoxicity control for miR-122 modulator project, cell-based, inhibitor set, cherry-pick, set 2 (AID 720697);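 further: 0% = median of neutral control wells and -100% = MG132 positive control wells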
Conditions: HEK293T viability, CellTiter-Glo luminescence, 48 h; series mostly up to 26 µM

Row | SMILES | outcome | activity change, negative = cytotoxicity
1 | Cc1cc(C)cc(NC(=O)Nc2ccc3c(c2)C(=O)N(C)[C@@H]2CC[C@H](CC(=O)O)O[C@@H]2CO3)c1 | inactive | 
2 | CC(=O)N1[C@H](CO)[C@@H](c2ccccc2)[C@H]1CN(C(=O)NC(C)C)C1CCCC1 | inactive | 
3 | OC[C@H]1[C@@H](c2ccccc2)[C@H](CNCC2CCC2)N1CC1CC1 | inactive | 
4 | COc1cccc(C(=O)Nc2ccc3c(c2)C(=O)N(C)[C@H]2CC[C@H](CC(=O)NCc4ccc(F)cc4)O[C@H]2CO3)c1 | inactive | 
5 | O=C(c1ccccc1)N1C[C@H]2[C@@H](c3ccccc31)[C@@H](CO)N2C(=O)CN1CCOCC1 | inactive | 
6 | COc1cccc(NC(=O)Nc2ccc3c(c2)C(=O)N(C)[C@@H]2CC[C@H](CC(=O)O)O[C@H]2CO3)c1 | inactive | 
7 | CN1C(=O)c2cc(NC(=O)c3cccc(F)c3)ccc2OC[C@H]2O[C@H](CC(=O)N3CCc4ccccc4C3)CC[C@H]21 | inactive | 
8 | CNC(=O)C[C@@H]1CC[C@@H]2[C@@H](COc3ccc(NC(=O)Nc4ccccc4OC)cc3C(=O)N2C)O1 | inactive | 
9 | CC(C)c1ccc(NC(=O)C[C@H]2CC[C@H]3[C@@H](COc4ccc(NC(=O)Nc5ccc(F)c(F)c5)cc4C(=O)N3C)O2)cc1 | inactive | 
10 | C/C=C/c1ccc2c(c1)O[C@H](CN(C)C(=O)c1cnccn1)[C@H](C)CN([C@H](C)CO)S2(=O)=O | inactive | 
11 | C/C=C/c1ccc([C@@H]2[C@H](CO)N(Cc3ccccn3)[C@H]2CNC(=O)CC)cc1 | inactive | 
12 | Cc1ccc(-n2ncc(C(=O)Nc3cc(Cl)ccc3C)c2C2CCNCC2)cc1C | inactive | 
13 | CN1C(=O)c2cc(NC(=O)Nc3ccccc3F)ccc2OC[C@@H]2O[C@H](CC(=O)O)CC[C@@H]21 | inactive | 
14 | COc1ccc(C(=O)N2C[C@H]3[C@@H](c4ccccc42)[C@@H](CO)N3C(=O)Cc2ccccn2)cc1 | inactive | 
15 | C[C@@H]1CN([C@H](C)CO)S(=O)(=O)c2ccc(C3=CCCC3)cc2O[C@@H]1CN(C)C(=O)c1ccc(F)cc1 | inactive | 
16 | N#CCc1c(C#N)c(N)nc(N2CCN(S(=O)(=O)c3ccccc3)CC2)c1C#N | inactive | 
17 | COc1ccc(NS(=O)(=O)c2ccc(NC(=O)C(C)(C(F)(F)F)C(F)(F)F)cc2)nn1 | inactive | 

Row | SMILES | outcome | activity change, negative = cytotoxicity
18 | CCCC(NS(=O)(=O)c1ccc(Br)cc1)C(=O)O (stereo not drawn) | inactive | 
19 | COc1cccc(C(=O)Nc2ccc3c(c2)C(=O)N(C)[C@H]2CC[C@H](CC(=O)NCc4ccc(F)cc4)O[C@@H]2CO3)c1 | inactive | 
20 | C/C=C/c1ccc2c(c1)O[C@H](CN(C)C(=O)Nc1cccc(F)c1)[C@H](C)CN([C@@H](C)CO)S2(=O)=O | inactive | 
21 | CN1C(=O)c2cc(NC(=O)c3cccs3)ccc2OC[C@@H]2O[C@H](CC(=O)NCCN3CCCCC3)CC[C@H]21 | inactive | 
22 | COC(=O)C[C@H]1CC[C@@H]2[C@@H](COc3ccc(NC(=O)c4cnccn4)cc3C(=O)N2C)O1 | inactive | 
23 | C[C@H](CO)N1C[C@H](C)[C@H](CN(C)C(=O)NC2CCCCC2)Oc2ncc(-c3cccc(C(F)(F)F)c3)cc2C1=O | inactive | 
24 | COCC(=O)N(C)C[C@H]1Oc2cc(-c3ccccc3F)ccc2S(=O)(=O)N([C@H](C)CO)C[C@H]1C | inactive | 
25 | O=C(Nc1ccccc1F)N1C[C@H]2[C@@H](c3ccccc31)[C@@H](CO)N2C(=O)C1CC1 | inactive | 
26 | COC(=O)C[C@H]1CC[C@H]2[C@H](COc3ccc(NC(=O)c4cccc(F)c4)cc3C(=O)N2C)O1 | inactive | 
27 | C[C@@H]1CN([C@@H](C)CO)S(=O)(=O)c2ccc(-c3ccccc3)cc2O[C@@H]1CN(C)C(=O)c1ccc2c(c1)OCO2 | inactive | 
28 | C[C@H]1CN([C@@H](C)CO)C(=O)c2cc(-c3ccc(C#N)cc3)cnc2O[C@H]1CN(C)C(=O)Nc1ccc(C(F)(F)F)cc1 | inactive | 
29 | CCS(=O)(=O)Nc1ccc2c(c1)C(=O)N(C)C[C@@H](OC)[C@H](C)CN(CC1CCCC1)[C@H](C)CO2 | inactive | 
30 | CN1C(=O)c2cc(NC(=O)c3cccc(F)c3)ccc2OC[C@H]2O[C@@H](CC(=O)O)CC[C@@H]21 | inactive | 
31 | N=c1c2c(-c3ccccc3)c(-c3ccccc3)n(Cc3ccccc3)c2ncn1CCO | inactive | 
32 | CCN(CC)CCNC(=O)c1ccc(NC(=O)c2cn(-c3ccc(F)cc3)nc2-c2cccc(OC)c2)cc1 |  | -17.7% [at 6 µM]
33 | CNC(=O)C[C@@H]1CC[C@@H]2[C@H](COc3ccc(NC(=O)c4cccc(OC)c4)cc3C(=O)N2C)O1 | inactive | 
